Test results reported in PubChem BioAssay (Tox21).
Values joined by “and” are separate entries in the source; they are usually repeats but may differ in a detail not shown here. Equal values may be shown once. Inconclusive results are not listed. A structure can be active in one record and inactive in another. Active and inactive are the calls of the source. Unless noted, calls come from the whole dose curve; as a rule, active = well fitted curve in the direction sought with a large enough effect in the repeat runs; inconclusive = weak or mixed curves; inactive = no such curve, though single readings can be large; an effect the other way counts as inactive or inconclusive.

Legend:
[1] = qHTS assay to identify aromatase inhibitors - cell viability counter screen (AID 743084);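 note: cells stimulated with testosterone during compound exposure; nearly all actives have a fitted effect of over 55% in size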; note: potency is the fitted concentration of half-maximal effect
[2] = biological target: Aryl hydrocarbon receptor (Homo sapiens) (UniProt P35869); experiment: qHTS assay to identify small molecule that activate the aryl hydrocarbon receptor (AhR) signaling pathway (AID 743085); note: nearly all actives have a fitted effect of over 15% in size; note: potency is the fitted concentration of half-maximal effect;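 for activation: HG2L7.5c1 human HepG2 liver cells with stably integrated DRE-driven firefly reporter; series mostly up to about 70 µM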
Aryl hydrocarbon receptor (Homo sapiens), sequence (P35869 whole entry, looked up): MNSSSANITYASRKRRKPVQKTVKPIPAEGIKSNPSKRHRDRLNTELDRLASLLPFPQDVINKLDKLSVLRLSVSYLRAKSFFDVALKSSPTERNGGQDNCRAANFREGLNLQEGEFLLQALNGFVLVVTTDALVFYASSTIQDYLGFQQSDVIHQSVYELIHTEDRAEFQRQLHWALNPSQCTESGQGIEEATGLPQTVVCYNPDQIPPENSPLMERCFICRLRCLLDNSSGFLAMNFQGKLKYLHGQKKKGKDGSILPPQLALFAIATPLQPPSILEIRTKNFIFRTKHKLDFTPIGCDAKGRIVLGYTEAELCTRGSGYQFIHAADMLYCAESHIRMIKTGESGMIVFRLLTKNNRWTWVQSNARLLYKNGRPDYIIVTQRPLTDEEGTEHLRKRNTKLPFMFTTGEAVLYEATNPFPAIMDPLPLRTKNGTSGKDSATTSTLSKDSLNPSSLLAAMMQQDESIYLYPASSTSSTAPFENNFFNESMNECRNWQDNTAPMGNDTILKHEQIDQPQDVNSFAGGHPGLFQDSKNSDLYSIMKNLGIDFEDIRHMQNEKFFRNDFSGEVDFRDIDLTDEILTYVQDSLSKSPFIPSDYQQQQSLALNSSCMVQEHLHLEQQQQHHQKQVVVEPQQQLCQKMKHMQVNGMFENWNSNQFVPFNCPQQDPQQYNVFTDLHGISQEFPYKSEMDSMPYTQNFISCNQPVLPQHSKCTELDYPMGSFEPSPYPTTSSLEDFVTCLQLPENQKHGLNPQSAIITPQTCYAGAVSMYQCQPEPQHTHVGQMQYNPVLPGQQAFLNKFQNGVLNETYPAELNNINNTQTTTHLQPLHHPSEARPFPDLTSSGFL
Summary of the method: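 Measured in HG2L7.5c1 cells: CellTiter-Fluor signal (30 min incubation, 37C) for viability, then luciferase luminescence (30 min, room temperature). Compound contact time was 24 h at 37C, following a 5 h pre-incubation.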

[3] = qHTS assay to identify small molecule that activate the aryl hydrocarbon receptor (AhR) signaling pathway - cell viability counter screen (AID 743086);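 note: HepG2 liver cells carrying the AhR DRE luciferase reporter; series mostly up to about 70 µM; nearly all actives have a fitted effect of over 45% in size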
Summary of the method: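 HepG2-AhR-luc (HG2L7.5c1) cells, 4000/well, were preincubated 5 h at 37C, exposed to compound in qHTS format for 24 hr at 37C, then given CellTiter-Fluor for 30 min; viability was read as fluorescence in the reporter wells.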

[4] = biological target: Peroxisome proliferator-activated receptor gamma (Homo sapiens) (UniProt P37231); experiment: qHTS assay to identify small molecule agonists of the peroxisome proliferator-activated receptor gamma (PPARg) signaling pathway (AID 743094; active = well fitted activation curve with a large enough effect in the signal ratio in the repeat runs, not every such curve was filed as active; the % refers to the signal ratio)
Peroxisome proliferator-activated receptor gamma (Homo sapiens), sequence (P37231 whole entry, looked up): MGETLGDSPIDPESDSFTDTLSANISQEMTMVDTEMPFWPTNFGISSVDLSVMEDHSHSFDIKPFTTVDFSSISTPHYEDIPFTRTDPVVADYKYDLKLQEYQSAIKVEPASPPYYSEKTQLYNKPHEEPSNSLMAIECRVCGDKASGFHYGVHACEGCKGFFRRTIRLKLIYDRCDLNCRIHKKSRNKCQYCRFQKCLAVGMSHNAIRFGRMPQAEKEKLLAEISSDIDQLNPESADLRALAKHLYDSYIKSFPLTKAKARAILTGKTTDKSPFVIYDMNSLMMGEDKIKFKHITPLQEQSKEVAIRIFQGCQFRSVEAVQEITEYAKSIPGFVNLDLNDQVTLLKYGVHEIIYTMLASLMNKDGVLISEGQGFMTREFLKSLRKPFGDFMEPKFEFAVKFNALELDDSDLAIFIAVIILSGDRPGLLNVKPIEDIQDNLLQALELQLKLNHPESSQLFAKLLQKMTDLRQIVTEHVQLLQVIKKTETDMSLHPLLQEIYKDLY
Summary of the method: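 Agonism was assessed in a beta-lactamase reporter system, HEK293H cells with a stably integrated UAS-bla construct under PPARg control; the 17 h treatment at 37C preceded a 1 h room-temperature FRET substrate read.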

[5] = biological target: Peroxisome proliferator-activated receptor gamma (Homo sapiens) (UniProt P37231); experiment: qHTS assay to identify small molecule antagonists of the peroxisome proliferator-activated receptor gamma (PPARg) signaling pathway (AID 743191; calls by dose curve; note: series mostly up to about 63 µM; nearly all actives have a fitted effect of over 30% in size)
Summary of the method: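 GeneBLAzer PPARg UAS-bla HEK293H cells carrying a UAS-driven beta-lactamase reporter were plated at 3000 cells/well, preincubated 5 h at 37C, then given compound for 17 h at 37C; LiveBLAzer B/G FRET substrate was read after 1 h at room temperature.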

[6] = qHTS assay to identify small molecule antagonists of the peroxisome proliferator-activated receptor gamma (PPARg) signaling pathway - cell viability counter screen (AID 743194); note: nearly all actives have a fitted effect of over 55% in size
Summary of the method: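 PPARg-UAS-bla HEK293H cells were plated, rested 5 h at 37 C, then treated with compounds plus rosiglitazone (50 nM final) for 17 h at 37 C; viability was then read by CellTiter-Glo luminescence after 30 min at room temperature.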

[7] = qHTS assay for small molecule agonists of the antioxidant response element (ARE) signaling pathway (AID 743202; active = well fitted activation curve with a large enough effect in the signal ratio in the repeat runs, not every such curve was filed as active; the % refers to the signal ratio; note: potency is the fitted concentration of half-maximal effect)
Summary of the method: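 Steps: seed ARE-bla HepG2 cells (2,000/well); incubate 5 h at 37 C; add compounds by pin tool; incubate 16 h at 37 C; add FRET substrate; read fluorescence after 2 h at RT.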

[8] = qHTS assay for small molecule agonists of the antioxidant response element (ARE) signaling pathway - cell viability counter screen (AID 743203; calls by dose curve; note: nearly all actives have a fitted effect of over 55% in size; note: potency is the fitted concentration of half-maximal effect)
Summary of the method: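 ATP content via CellTiter-Glo luminescence served as the viability measure. Cells: ARE-bla HepG2, 2,000 per well. Exposure: 16 hrs, 37C/5% CO2.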

[9] = qHTS assay for small molecule activators of the heat shock response signaling pathway - cell viability counter screen (AID 743209); note: nearly all actives have a fitted effect of over 50% in size
Summary of the method: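 Compounds dissolved in DMSO were added to overnight-plated HSE-bla HeLa cells and left 5 h at 37 C. Cell viability was quantified by luminescence using CellTiter-Glo.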

[10] = qHTS assay for small molecule activators of the heat shock response signaling pathway (AID 743210; active = well fitted activation curve with a large enough effect in the signal ratio in the repeat runs, with a control signal flat, not every such curve was filed as active; the % refers to the signal ratio;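 note: HeLa cells with beta-lactamase reporter driven by heat shock elements; series mostly up to about 63 µM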)
Summary of the method: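 Activation of heat shock element-controlled beta-lactamase expression is measured in HeLa cells by LiveBLAzer FRET fluorescence, with compound exposure lasting 5 h at 37 C and substrate loading 2.5 h at room temperature.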

Measured: Potency

CCc1ccccc1O
inactive: all assays above

OC[C@@H](O)[C@H](O)[C@H](O)[C@@H](O)CO
inactive: all assays above

COC(=O)Nc1nc2ccc(Sc3ccccc3)cc2[nH]1
active: [2] 1.8 µM and 9.69 µM
not listed: [5] | [7] | [10]
inactive: all other assays above

OCC#CCO
inactive: all assays above

CCCCCC/C=C/CCCCCCCC(=O)O
not listed: [5]
inactive: all other assays above

C=CC(=O)OCCCCCCCC(C)C
inactive: all assays above

NC(=O)/N=N/C(N)=O
not listed: [5] | [10]
inactive: all other assays above

CC1(C)O[C@@H]2C[C@H]3[C@@H]4C[C@H](F)C5=CC(=O)CC[C@]5(C)[C@H]4[C@@H](O)C[C@]3(C)[C@]2(C(=O)CO)O1
not listed: [5]
inactive: all other assays above

Nc1cc(-c2ccncc2)c[nH]c1=O
not listed: [7]
inactive: all other assays above

Cc1cc(O)c2c(c1)C(=O)c1cc(O)cc(O)c1C2=O
inactive: [3] | [4] | [6] | [9]
active: [1] 11.9 µM and 24.3 µM | [2] 5.97 µM and 34.4 µM | [7] 4.23 µM | [8] 23.8 µM

C/C=C(C)/C=C/C=C(C)C
active: [7] 60.4 µM
not listed: [5] | [10]
inactive: all other assays above

O=[N+]([O-])c1cccc(Cl)c1
inactive: all assays above

CC(C)Cc1ccccc1
inactive: all assays above

O=C(Oc1ccccc1)c1ccc(O)cc1
inactive: all assays above

CC(=O)Nc1ccc(C(=O)O)cc1
inactive: all assays above

O=C1CCCCC1
inactive: all assays above

CCc1ccc(O)cc1
inactive: all assays above

O=Nc1ccc(O)cc1
53.2 µM (active) and inactive: [2]
inactive: all other assays above

CCCCC(CC)COC(C)=O (configuration not stated)
inactive: all assays above

Cc1cc(=O)[nH]c(C(C)C)n1
inactive: all assays above

Cc1ccc(C)c(C)c1
not listed: [5]
inactive: all other assays above

C=C1C2CCC(C2)C1(C)C (configuration not stated)
inactive: all assays above
